Nrf2 ARE act = Nrf2 pathway activation | AREc32 ARE-luciferase reporter (MCF7-derived line), luminescence, 24 h | 0.31% of 410,000 active | Potency, µM (titrated, usually from 46.1 µM), without a hit: top-dose activation, most hits filed as activators; also: % of control where 0% means no effect; nearly all actives have a fitted effect of over 65% in size
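Each well held 1000 AREc32 cells, which were incubated with compound for 24 hr at 37 deg C after overnight attachment, and ARE reporter activity was quantified by firefly luciferase luminescence.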
A549 viability = A549 cytotoxicity, counter-screen for Nrf2 inhibitors | A549 ARE-Fluc cells, CellTiter-Fluor viability, 18-24 h | 0.16% of 390,000 active | Potency, µM (top dose mostly 46 µM), inactives show top-dose activity change, negative = cytotoxicity, hits mostly inhibitors; also: % is scaled to controls: 0 for no effect and ±100 for the full control effect
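A549 ARE-Fluc cells in 5% FBS OPTI-MEM, 5000 cells/well, rested 2 h then exposed to compounds in concentration-response for 18-24 h at 37 °C. Viability by CellTiter-Fluor fluorescence (Ex 405/Em 525) after 30 min; luciferase luminescence (BugLite, 15 min, RT) read afterwards.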
rTrxR1 inhibitor = rat TrxR1 inhibition; recombinant rTrxR1, NADPH fluorescence consumption, selenite substrate; Potency, µM (doses to about 114 µM), for inactives: at the highest dose activity change, negative = inhibition, hits mostly inhibitors; 1% of 390,000 active; also: % is scaled to controls: 0 for no effect and ±100 for the full control effect; nearly all actives have a fitted effect of over 65% in size
Target sequence (O89049 whole entry, looked up): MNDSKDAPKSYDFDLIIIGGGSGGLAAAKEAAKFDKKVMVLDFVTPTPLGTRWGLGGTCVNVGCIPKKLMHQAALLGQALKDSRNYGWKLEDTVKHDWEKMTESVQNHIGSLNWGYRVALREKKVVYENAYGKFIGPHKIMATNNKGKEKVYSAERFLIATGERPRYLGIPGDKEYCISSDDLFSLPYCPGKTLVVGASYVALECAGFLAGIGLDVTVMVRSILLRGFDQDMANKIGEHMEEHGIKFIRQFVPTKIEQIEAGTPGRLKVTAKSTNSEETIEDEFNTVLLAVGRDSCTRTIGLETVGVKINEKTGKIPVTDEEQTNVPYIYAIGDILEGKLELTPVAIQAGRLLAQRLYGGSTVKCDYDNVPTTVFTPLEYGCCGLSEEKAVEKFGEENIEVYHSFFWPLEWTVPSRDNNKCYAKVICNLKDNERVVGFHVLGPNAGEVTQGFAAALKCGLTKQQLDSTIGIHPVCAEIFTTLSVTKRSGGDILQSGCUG
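Rat TrxR1 (90 nM in the dispensed reagent) was pre-reduced with 400 uM NADPH for 5 min at room temperature, then incubated with compound for 15 min. After 400 uM selenite was added, NADPH fluorescence (Ex 340/Em 450 nm) was followed for 8 min.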
TrxR1 substrate = rat thioredoxin reductase 1 substrate activity; O89049; purified TrxR1 substrate turnover, NADPH consumption readout; Potency, µM (top dose mostly 114 µM), without a hit: at the top dose activity change, negative = substrate turnover; 0.01% of 390,000 active; also: % is scaled to controls: 0 for no effect and ±100 for the full control effect; nearly all actives have a fitted effect of over 50% in size
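Rat TrxR1, dispensed at 90 nM, was prereduced with 400 uM NADPH (final) for 5 min at ~22 deg C, then incubated with compound 15 min before 400 uM selenite. A first-read NADPH fluorescence drop versus no-compound background flagged substrates.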
GALK inhibitor = inhibitors of human galactokinase | Potency, µM (highest dose often 57.5 µM), for inactives: at the top dose activity change, negative = inhibition, most hits filed as inhibitors | Purified GALK, Kinase-Glo residual ATP luminescence | AID 1868 | P51570 | 0.007% of 270,000 active; also: % is scaled to controls: 0 for no effect and ±100 for the full control effect
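5 nM enzyme, 35 uM ATP, 100 uM galactose, 20 mM HEPES pH8.0, 5 mM MgCl2; 1 h RT; residual ATP by Kinase-Glo Plus luminescence, qHTS format.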
Nrf2 inh = Nrf2 pathway inhibition; A549 ARE-Fluc reporter, luciferase luminescence, 18-24 h; Potency, µM (top dose mostly 46 µM), inactives show top-dose activity change, negative = inhibition, usual class: inhibitors; 2.1% of 360,000 active; AID 504444; also: % is scaled to controls: 0 for no effect and ±100 for the full control effect; nearly all actives have a fitted effect of over 60% in size
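Nrf2 activity is the BugLite luminescence, read 15 min after reagent at room temperature, following CellTiter-Fluor cytotoxicity readout (30 min, 37C). Compound titrations were applied for 18-24 h to 5000 A549 ARE_Fluc cells/well in 5% FBS OPTI-MEM.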
Starred values were filed as active, the others as inactive; ? = inconclusive; . = no result shown; ! = a repeat was not active; [ ] = dose if it differs, or a comment. In the library only some 3% were active in any assay of this set; here they are far more common. Calls follow the shape of the dose curve; as a rule, active = well fitted curve in the direction sought with a large enough effect; inconclusive = small, poorly fitted or top-dose-only effect, or another doubt; inactive = no such curve, though single readings can be large; an effect the other way counts as inactive or inconclusive. Potency is read from the fitted curve at half-maximal effect.

SMILES	Nrf2 ARE act	A549 viability	rTrxR1 inhibitor	TrxR1 substrate	GALK inhibitor	Nrf2 inh
COc1ccc(/C=N/NC(=O)c2ccoc2C)cc1COc1ccc(Cl)cc1	3%	-28%	6%[57.1 µM]	5%[57.1 µM]	0%	13µM*
CCCn1c(N/N=C\C=C\c2ccccc2)nc2c1c(=O)[nH]c(=O)n2C	10%	0%	-12%	-15%	15%	9.2µM*
CCOC(=O)CSc1nc2ccc(NC(=O)COc3ccc(F)cc3)cc2s1	-1%	-2%	20%	1%	.	11%
CCOC(=O)C(=CNc1ccc2c(c1)nnn2-c1ccc(Cl)cc1)C(=O)OCC	4%	?	29%[57.1 µM]	38%	3%	29µM*
CC(=O)Nc1ccc(S(=O)(=O)Nc2nc3ccccc3nc2Nc2ccc(C(=O)O)c(O)c2)cc1	0%	-2%	79µM*	-23%	.	-8%
COc1ccc(Nc2ccc(S(=O)(=O)N3CCCCC3)cc2[N+](=O)[O-])cc1Cl	0%	-18%	8%	-4%	2%	?
Cc1cc2c(cc1S(=O)(=O)NCc1ccc(F)cc1)OCC(=O)N2	1%	-16%	-7%	-16%	.	-1%
O=S(=O)(c1ccc(Cl)cc1)N1CCN(c2nc(-c3cccc(Br)c3)nc3ccccc23)CC1	.	0%	26%	4%	.	4%
Cc1ccc(NC(=O)Cn2cnc3c(oc4ccccc43)c2=O)cc1Cl	0%	0%	8%	-7%	.	-16%
O=C(Nc1ccccc1)c1cccc(N2C(=O)C3C4C=CC(C4)C3C2=O)c1 (stereo not given)	1%	-3%	-12%	-9%	4%	-16%
Cc1ccc(NS(=O)(=O)c2ccc3c(c2)CCN(C(=O)C(F)(F)F)C3)cc1C	.	2%	.	.	.	?
Cc1ccc(S(=O)(=O)CCC(=O)c2ccc(O)cc2O)cc1	?	13%	7.1µM*	-5%	-6%	5%
Cc1cc(O)c(C(c2ccccc2)N2CCN(c3ccc(F)cc3)CC2)c(=O)n1Cc1ccco1 (stereo not given)	-1%	-3%	10µM*	-2%[57.1 µM]	.	.
Cc1c(C(=O)NCCSCc2c(Cl)cccc2Cl)cccc1[N+](=O)[O-]	0%	-2%	-1%	-8%	-1%	9.2µM*
COc1ccccc1NC(=S)N(Cc1ccccc1)Cc1ccccn1	-1%	1%	-6%[57.1 µM]	8%[57.1 µM]	0%	?
Cc1ccc(C2=C(c3ccc([N+](=O)[O-])cc3)C(=O)OC2)cc1C	3%	-17%	-11%[57.1 µM]	0%[57.1 µM]	2%	23µM*
COC(=O)c1cc(F)c(S(=O)(=O)N2CCN(S(=O)(=O)c3ccc4c(c3)OCCO4)CC2)cc1F	.	-4%	.	.	.	1%
COc1ccc(-c2nnc(SCC(=O)Oc3cc(C)ccc3C)o2)cc1	-1%	7%	3%	8%	.	11%
Cc1ccc(C2C(C#N)=C(N)Oc3cc(N)ccc32)cc1 (stereo not given)	-1%	0%	6%	-7%	3%	-13%
COC(=O)c1ccc(COC(=O)c2ccc(CS(=O)(=O)c3ccc(C)cc3)cc2)cc1	0%	-5%	-2%	-4%	2%	-17%
CCc1c(C)nc2ncnn2c1N1CCCC(C(=O)NCc2ccc3c(c2)OCO3)C1 (stereo not given)	-1%	-1%	2%	3%	3%	10µM*
O=C(CNC(=O)c1ccco1)OCC(=O)c1ccc2c(c1)CCCC2	0%	.	79µM*	0%	.	7%
c1nc(SSc2ncc3n[nH]nc3n2)nc2n[nH]nc12	.	.	?	-24%	.	.
C=CCn1c(=NC(=O)c2ccc(S(=O)(=O)N3CCc4ccccc4C3)cc2)sc2cc(S(N)(=O)=O)ccc21	-2%	-2%	37%	51%[57.1 µM]	2%	?
CCn1nc(C(=O)NNC(=O)c2ccccc2)c2ccccc2c1=O	16µM*	1%	9%	-3%	.	?
SMILES	Nrf2 ARE act	A549 viability	rTrxR1 inhibitor	TrxR1 substrate	GALK inhibitor	Nrf2 inh
CN(C)/[N+]([O-])=N/Oc1cc(F)c([N+](=O)[O-])cc1[N+](=O)[O-]	.	.	20µM*	-10%	.	.
CCC(C)NC(=O)c1[nH]c2cc(OC)ccc2c1Sc1ccc(C)cc1 (stereo not given)	7%	0%	9%	-6%	.	-39%
CCOC(=O)c1cc2c(=O)n3cccc(C)c3nc2n(Cc2ccco2)c1=NC(=O)c1ccccc1	0%	-3%	56µM*!	3%[11.4 µM]	-4%	-1%
O=C(NCCc1ccccc1)c1ccc(CSc2nc3ccncc3n2Cc2cccc(F)c2)cc1	2%	-4%	1%	-7%	.	?
Cc1cc(S(=O)(=O)N2CCCC2)ccc1OCC(=O)NCc1ccco1	-1%	2%	10µM*	10%	-1%	9%
CC1(C)CC(=O)C2=C(C1)N(c1ccccc1)C(N)=C(C#N)C2c1cccnc1 (stereo not given)	0%	-16%	79µM*	2%	7%	-7%
CCn1c(N2CCN(S(=O)(=O)c3ccc(OC)cc3)CC2)nc2ccccc21	0%[9.22 µM]	-17%	35%	2%	0%	21µM*
O=C1c2ccccc2-c2onc3c(NCCO)cc(NC4CCCCC4)c1c23	-1%	?	2%	-12%	.	21µM*
